# In PubChem BioAssay:
# For part of these data: Measured potencies and affinities stand elsewhere. Records with an inconclusive call do not appear. Active and inactive are the calls of the source.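 The calls were made as follows, unless noted: active = falling signal with fitted half-maximal potency no higher than twice the top valid tested dose; inconclusive = poor fit quality, or flat fit spanning -70% to -30%; inactive = potency over limit, rising signal, or flat fit inside 30%.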
# Assays:
# [1] = binders of probe aFSTL3 on microarray, primary screen, stem cell growth factor project, biochemical, small-molecule microarray, fluorescence 635/667 (AID 1064); conditions: higher = more signal;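 also: measures binding of the biotinylated anti-FSTL3 antibody to printed compounds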
# [2] = binders from COS7 lysate, DM2A8 probe, primary screen, torsin A project, cell lysate, small-molecule microarray, fluorescence 635/667 (AID 1065); conditions: higher = more signal, COS7 lysate expressing mutant human TOR1A
# [3] = binders of probe aFGF2 on microarray, primary screen, stem cell growth factor project, biochemical, small-molecule microarray, fluorescence 635/667 (AID 1067); conditions: higher = more signal;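 also: measures binding of biotinylated aFGF2 protein to printed compounds on slides; z-score merges feature fluorescence and signal-to-noise across triplicate slides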
# [4] = binders of probe aFGF10 on microarray, primary screen, stem cell growth factor project, biochemical, small-molecule microarray, fluorescence 635/667 (AID 1071); conditions: higher = more signal;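 also: score merges 667 nm spot intensity and signal to noise from triplicate slides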
# [5] = target: Neurogenic locus notch homolog protein 2 (Homo sapiens) (UniProt Q04721); assay: Notch2 binders on small-molecule microarrays, primary screen, biochemical, small-molecule microarray, 635 nm fluorescence, stem cell growth factors (AID 1073); conditions: Notch2 binding, higher = more signal
# Sequence of Neurogenic locus notch homolog protein 2 (Homo sapiens) (Q04721 whole entry, looked up, canonical isoform): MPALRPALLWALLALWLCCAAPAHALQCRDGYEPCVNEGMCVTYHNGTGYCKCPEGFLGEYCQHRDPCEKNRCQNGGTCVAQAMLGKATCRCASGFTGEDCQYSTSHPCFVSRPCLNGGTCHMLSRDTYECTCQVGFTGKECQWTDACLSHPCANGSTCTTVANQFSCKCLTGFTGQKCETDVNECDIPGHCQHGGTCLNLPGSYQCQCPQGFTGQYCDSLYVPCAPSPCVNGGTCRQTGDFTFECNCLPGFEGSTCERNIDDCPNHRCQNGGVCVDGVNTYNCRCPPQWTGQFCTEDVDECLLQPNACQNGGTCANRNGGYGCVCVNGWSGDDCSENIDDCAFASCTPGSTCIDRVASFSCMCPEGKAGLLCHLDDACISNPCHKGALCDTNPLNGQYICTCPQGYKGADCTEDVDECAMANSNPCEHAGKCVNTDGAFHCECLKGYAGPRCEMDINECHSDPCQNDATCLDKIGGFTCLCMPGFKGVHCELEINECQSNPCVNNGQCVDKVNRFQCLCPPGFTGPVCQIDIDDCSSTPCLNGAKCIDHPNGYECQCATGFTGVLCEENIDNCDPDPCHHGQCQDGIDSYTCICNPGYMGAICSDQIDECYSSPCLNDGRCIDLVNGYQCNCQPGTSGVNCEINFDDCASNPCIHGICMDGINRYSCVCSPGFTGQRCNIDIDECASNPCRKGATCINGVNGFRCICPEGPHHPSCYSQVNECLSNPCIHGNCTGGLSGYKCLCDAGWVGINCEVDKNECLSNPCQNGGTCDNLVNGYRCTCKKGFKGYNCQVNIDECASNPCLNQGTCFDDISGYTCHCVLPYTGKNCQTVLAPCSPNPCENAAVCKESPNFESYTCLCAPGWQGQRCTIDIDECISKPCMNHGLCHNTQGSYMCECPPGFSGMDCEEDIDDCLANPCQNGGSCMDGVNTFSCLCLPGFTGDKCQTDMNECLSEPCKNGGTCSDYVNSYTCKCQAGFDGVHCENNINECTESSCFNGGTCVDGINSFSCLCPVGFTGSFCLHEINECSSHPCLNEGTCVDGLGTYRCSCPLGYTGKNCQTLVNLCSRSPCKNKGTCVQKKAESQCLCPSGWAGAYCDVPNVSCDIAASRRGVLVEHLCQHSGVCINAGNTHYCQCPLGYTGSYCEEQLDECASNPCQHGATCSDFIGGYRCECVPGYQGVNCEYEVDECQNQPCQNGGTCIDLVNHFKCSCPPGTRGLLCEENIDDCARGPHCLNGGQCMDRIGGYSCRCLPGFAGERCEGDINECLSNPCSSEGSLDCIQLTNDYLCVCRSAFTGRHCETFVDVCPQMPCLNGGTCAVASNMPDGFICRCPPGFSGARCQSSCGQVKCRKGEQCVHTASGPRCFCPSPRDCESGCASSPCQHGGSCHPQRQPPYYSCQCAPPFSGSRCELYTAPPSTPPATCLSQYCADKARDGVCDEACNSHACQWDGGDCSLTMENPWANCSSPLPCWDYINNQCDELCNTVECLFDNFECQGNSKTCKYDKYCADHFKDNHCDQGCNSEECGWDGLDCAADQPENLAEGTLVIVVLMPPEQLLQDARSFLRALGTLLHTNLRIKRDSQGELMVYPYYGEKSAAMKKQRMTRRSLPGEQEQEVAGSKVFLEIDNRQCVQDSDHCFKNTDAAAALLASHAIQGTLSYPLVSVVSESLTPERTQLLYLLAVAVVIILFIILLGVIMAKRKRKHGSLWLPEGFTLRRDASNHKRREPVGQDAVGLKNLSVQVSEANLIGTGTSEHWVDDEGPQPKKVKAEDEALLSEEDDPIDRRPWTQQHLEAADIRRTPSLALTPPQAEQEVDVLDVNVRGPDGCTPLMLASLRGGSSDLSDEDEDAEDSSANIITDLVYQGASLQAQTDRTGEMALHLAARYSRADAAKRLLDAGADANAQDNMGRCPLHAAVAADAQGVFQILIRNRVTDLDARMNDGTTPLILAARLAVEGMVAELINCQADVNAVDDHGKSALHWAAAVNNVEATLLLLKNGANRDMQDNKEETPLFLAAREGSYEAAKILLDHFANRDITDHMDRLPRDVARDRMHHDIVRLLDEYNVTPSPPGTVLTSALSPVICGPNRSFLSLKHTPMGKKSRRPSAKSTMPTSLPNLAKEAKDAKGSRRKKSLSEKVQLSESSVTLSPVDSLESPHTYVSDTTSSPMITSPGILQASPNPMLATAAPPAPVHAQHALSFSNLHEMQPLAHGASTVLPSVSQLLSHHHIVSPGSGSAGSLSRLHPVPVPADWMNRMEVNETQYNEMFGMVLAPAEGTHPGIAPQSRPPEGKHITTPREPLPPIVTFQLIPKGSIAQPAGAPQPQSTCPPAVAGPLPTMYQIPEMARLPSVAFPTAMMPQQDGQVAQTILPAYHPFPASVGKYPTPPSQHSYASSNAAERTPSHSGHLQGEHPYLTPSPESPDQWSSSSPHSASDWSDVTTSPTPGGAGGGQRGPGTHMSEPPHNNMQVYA
# [6] = target: Pro-neuregulin-1, membrane-bound isoform (Homo sapiens) (UniProt Q02297); assay: NRG1 binders on small-molecule microarrays, primary screen, psychiatric disease protein project, biochemical, small-molecule microarray, fluorescence 635/667 (AID 1075); conditions: NRG1 binding, 635 nm fluorescence, higher = more signal;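 also: score combines 667 nm spot fluorescence with signal to noise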
# Sequence of Pro-neuregulin-1, membrane-bound isoform (Homo sapiens) (Q02297 whole entry, looked up, the tested form may be a part, canonical isoform): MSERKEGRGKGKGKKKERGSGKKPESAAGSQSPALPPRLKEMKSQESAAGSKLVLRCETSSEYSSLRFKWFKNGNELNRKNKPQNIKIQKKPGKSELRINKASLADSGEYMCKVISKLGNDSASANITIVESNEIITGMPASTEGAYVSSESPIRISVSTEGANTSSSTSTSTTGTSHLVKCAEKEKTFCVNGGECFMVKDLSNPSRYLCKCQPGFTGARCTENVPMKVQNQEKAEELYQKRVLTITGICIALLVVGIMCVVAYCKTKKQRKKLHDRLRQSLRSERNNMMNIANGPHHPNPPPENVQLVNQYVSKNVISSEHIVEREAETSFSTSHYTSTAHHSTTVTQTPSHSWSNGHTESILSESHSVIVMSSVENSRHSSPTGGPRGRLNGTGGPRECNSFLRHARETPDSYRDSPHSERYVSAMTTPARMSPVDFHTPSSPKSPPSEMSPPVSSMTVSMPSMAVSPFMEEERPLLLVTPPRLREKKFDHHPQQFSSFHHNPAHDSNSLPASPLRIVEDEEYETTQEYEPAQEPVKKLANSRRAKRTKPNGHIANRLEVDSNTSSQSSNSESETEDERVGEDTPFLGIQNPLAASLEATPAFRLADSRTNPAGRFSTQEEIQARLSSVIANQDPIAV
# [7] = system: Neuregulin-1 EGF-like domain; assay: binders of neuregulin-1 EGF-like domain, primary screen, biochemical, small-molecule microarray, 635 nm fluorescence (AID 1081); conditions: small-molecule microarray binding, higher = more signal;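 also: binding of the protein to compounds printed on small-molecule microarray slides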
# [8] = FRG1 promoter luciferase signal modulators, primary screen, FRG1 inhibition for FSHD, cell-based, C2C12 myotubes, firefly/Renilla luciferase, luminescence (AID 1084); conditions: higher = more signal, called active from +8 up or from −8 down
# [9] = binders of probe aFST on microarray, primary screen, stem cell growth factor project, biochemical, small-molecule microarray, fluorescence 635/667 (AID 1086); conditions: higher = more signal;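 also: score merges 667 nm fluorescence with signal-to-noise of each printed compound spot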
# [10] = binders of probe aHhip on microarray, primary screen, stem cell growth factor project, biochemical, small-molecule microarray, fluorescence 635/667 (AID 1087); conditions: higher = more signal;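 also: score merges spot fluorescence at 667nm with spot signal to noise ratio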
# [11] = system: PRMT1 (protein arginine N-methyltransferase 1); assay: PRMT1 binders on small-molecule microarrays, primary screen, biochemical, small-molecule microarray, 635 nm fluorescence (AID 1088); conditions: small-molecule microarray binding, higher = more signal;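 also: binding of Prmt1 protein to compounds spotted on small-molecule microarray slides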
# [12] = yeast growth modulation, basal conditions, primary screen, YJM789 clinical isolate, OD600, 24 h (AID 1089);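 also: growth of clinical yeast isolate S. cerevisiae YJM 789 seeded 1000 cells per well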; conditions: S. cerevisiae YJM789 growth, higher = more signal, called active from +8 up or from −8 down
# [13] = fission yeast growth modulation, primary screen, strain 972, OD600, 24 h, no modulator (AID 1090);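 also: basal condition with compound alone and no growth modifier present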; conditions: S. pombe 972 growth, higher = more signal, called active from +8 up or from −8 down
# [14] = S. cerevisiae growth modulation with rapamycin, primary screen, strain BY4716, OD600, 96 h (AID 1091); conditions: higher = more signal, called active from +8 up or from −8 down
# [15] = target: Torsin-1A-interacting protein 2 (Homo sapiens) (UniProt Q8NFQ8); assay: LULL1 binders on small-molecule microarray, primary screen, cell lysate, human LULL1 lysate, 635/667 nm fluorescence (AID 1092); conditions: hLULL1 lysate binding, 635 nm fluorescence, higher = more signal;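 also: probe is lysate of COS7 cells overexpressing human LULL1; score merges per-feature 667 nm fluorescence with signal-to-noise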
# Sequence of Torsin-1A-interacting protein 2 (Homo sapiens) (Q8NFQ8 whole entry, looked up): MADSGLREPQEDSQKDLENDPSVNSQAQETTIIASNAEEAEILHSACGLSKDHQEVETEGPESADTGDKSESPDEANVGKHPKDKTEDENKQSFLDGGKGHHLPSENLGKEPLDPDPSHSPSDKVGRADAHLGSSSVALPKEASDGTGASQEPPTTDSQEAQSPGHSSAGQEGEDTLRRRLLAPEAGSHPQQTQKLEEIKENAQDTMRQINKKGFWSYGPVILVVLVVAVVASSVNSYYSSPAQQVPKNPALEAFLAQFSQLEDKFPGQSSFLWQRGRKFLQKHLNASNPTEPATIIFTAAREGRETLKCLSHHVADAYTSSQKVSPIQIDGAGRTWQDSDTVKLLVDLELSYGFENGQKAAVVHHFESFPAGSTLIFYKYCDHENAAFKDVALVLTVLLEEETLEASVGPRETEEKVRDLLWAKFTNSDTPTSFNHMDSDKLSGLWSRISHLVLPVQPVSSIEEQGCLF
# [16] = E. coli growth modulation, two-sided OD650, primary screen, E. coli filamentation project, strain DRC41, 24 h (AID 1093); conditions: OD650, 24 h, higher = more signal, called active from +8 up or from −8 down;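 also: MC1000 strain lacking acrAB efflux and sulA so SOS filamentation is blocked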
# [17] = Cryptococcus neoformans growth inhibition, dose response, Alamar Blue, cherry-picks (AID 686998)
# [18] = inducers of Cryptococcus neoformans cell lysis, dose response, AK release luminescence, cherry-picks (AID 687000;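 active = fitted dose curve reaches 40% lysis signal rise at or below the highest valid concentration tested for that sample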;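 also: luminescent detection of adenylate kinase leaking from lysed yeast; 0% = median neutral control signal and 100% = double that signal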)
# [19] = HepG2 cell cytotoxicity, dose response, cytotoxicity control, cherry-picks, set 2 (AID 687002;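 active = a dose-response fit showing signal loss, with half-maximal concentration no higher than twice the top tested dose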)
# [20] = HeLa cell cytotoxicity, dose response, cytotoxicity control, ATP luminescence, cherry-pick samples (AID 687004;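 active = a fitted half-maximal concentration no higher than twice the top valid tested dose, with signal falling as cells die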;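 also: 0% = neutral control median and -100% = staurosporine 10 µM control median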)
smiles,measurement,setting,value
CCCCC(=C=CC[C@@H](O)c1ccc(OCCO)cc1)C[C@@H](O)c1cc(Cl)cc(Cl)c1O,composite z-score,[1],-0.12
same,composite z-score,[2],0.0464
same,composite z-score,[3],-0.0924
same,composite z-score,[4],0.458
same,composite z-score,[5],-0.0054
same,composite z-score,[6],1.26
same,composite z-score,[7],0.597
same,z-score,[8],-2.98 (inactive)
same,composite z-score,[9],0.0049
same,composite z-score,[10],0.0007
same,composite z-score,[11],0.21
same,z-score,[12],-2.58 (inactive)
same,z-score,[13],-6.3 (inactive)
same,z-score,[14],-1.39 (inactive)
same,composite z-score,[15],1.36
same,z-score,[16],1.97 (inactive)
CN1C=C(C(=O)OCCS(C)(=O)=O)C(C(=O)OCCS(C)(=O)=O)=CC(CCCO)=CC1c1cccs1 (stereo unspecified),composite z-score,[1],-0.329
same,composite z-score,[2],0.58
same,composite z-score,[3],-0.197
same,composite z-score,[4],0.239
same,composite z-score,[5],0.907
same,composite z-score,[6],-0.362
same,composite z-score,[7],0.269
same,z-score,[8],-0.234 (inactive)
same,composite z-score,[9],0.137
same,composite z-score,[10],0.0664
same,composite z-score,[11],1.13
same,z-score,[12],-0.444 (inactive)
same,z-score,[13],-1.22 (inactive)
same,z-score,[14],-2.42 (inactive)
same,composite z-score,[15],0.454
same,z-score,[16],0.261 (inactive)
CO[C@H]1O[C@H](CO)[C@@H](OC(=O)Nc2ccccc2)[C@H](OC(=O)Nc2ccccc2-c2ccccc2)[C@H]1OC(=O)Nc1ccccc1-c1ccccc1,composite z-score,[1],0.183
same,composite z-score,[2],1.85
same,composite z-score,[3],-0.0449
same,composite z-score,[4],0.567
same,composite z-score,[5],0.555
same,composite z-score,[6],1.31
same,composite z-score,[7],1.3
same,z-score,[8],-0.114 (inactive)
same,composite z-score,[9],0.714
same,composite z-score,[10],-0.0296
same,composite z-score,[11],1.54
same,z-score,[12],-2.03 (inactive)
same,z-score,[13],-0.674 (inactive)
same,z-score,[14],1.22 (inactive)
same,composite z-score,[15],2.91
same,z-score,[16],1.39 (inactive)
CC(C)CNC(=O)[C@@H]1c2ccccc2C(=O)N(Cc2ccc(OC(F)(F)F)cc2)[C@H]1c1ccc(CO)cc1,composite z-score,[1],-0.0768
same,composite z-score,[2],0.849
same,composite z-score,[3],-0.0095
same,composite z-score,[4],0.34
same,composite z-score,[5],0.988
same,composite z-score,[6],1.15
same,composite z-score,[7],1.21
same,z-score,[8],-2.61 (inactive)
same,composite z-score,[9],0.941
same,composite z-score,[10],-0.206
same,composite z-score,[11],1.54
same,z-score,[12],-1.87 (inactive)
same,z-score,[13],-2.91 (inactive)
same,z-score,[14],-1.06 (inactive)
same,composite z-score,[15],3.01
same,z-score,[16],3.96 (inactive)
C[C@@H]1CN([C@@H](C)CO)C(=O)c2c(c3ccccc3n2C)-c2ccccc2CO[C@@H]1CN(C)S(=O)(=O)c1ccc(Cl)cc1,outcome,[17],inactive
same,outcome,[18],inactive
same,outcome,[19],inactive
COCC(=O)N1C[C@H](C)[C@@H](OC)CN(C)C(=O)c2ccc(NS(C)(=O)=O)cc2OC[C@@H]1C,outcome,[17],inactive
same,outcome,[18],inactive
same,outcome,[19],inactive
same,outcome,[20],inactive
Cc1noc(C)c1NC(=O)N(C)C[C@@H]1Oc2ccc(NC(=O)C3CC3)cc2CC(=O)N([C@H](C)CO)C[C@@H]1C,outcome,[17],inactive
same,outcome,[18],inactive
same,outcome,[19],inactive
same,outcome,[20],inactive
O=C(N[C@H]1CC[C@@H](CCn2cc(-c3ccccc3)nn2)O[C@@H]1CO)c1cnccn1,outcome,[17],inactive
same,outcome,[18],inactive
same,outcome,[19],inactive
same,outcome,[20],inactive
COc1ccccc1CNC(=O)C[C@@H]1C[C@H]2c3cc(NC(=O)Nc4ccccc4F)ccc3O[C@H]2[C@@H](CO)O1,outcome,[17],inactive
same,outcome,[18],inactive
same,outcome,[19],inactive
same,outcome,[20],inactive
C[C@@H]1CN([C@@H](C)CO)S(=O)(=O)c2ccc(-c3ccccc3)cc2O[C@H]1CN(C)C(=O)C1CCCCC1,outcome,[17],inactive
same,outcome,[18],inactive
same,outcome,[19],inactive
O=C(NCc1ccc(F)cc1)C1C2C=CC3(CN(Cc4cccnc4)C(=O)C13)O2 (stereo unspecified),outcome,[17],inactive
same,outcome,[18],inactive
same,outcome,[19],inactive
same,outcome,[20],inactive
C[C@@H](NC(=O)C[C@@H]1CC[C@H]2[C@@H](COC[C@@H](O)CN2Cc2cc(F)ccc2F)O1)c1ccccc1,outcome,[17],inactive
same,outcome,[18],inactive
same,outcome,[19],inactive
C[C@H]1CN([C@@H](C)CO)S(=O)(=O)c2ccc(C#Cc3cccc(F)c3)cc2O[C@@H]1CN(C)C(=O)NC1CCCCC1,outcome,[17],inactive
same,outcome,[18],inactive
same,outcome,[19],inactive
CCC(=O)N1CCN(c2ccccc2NC(=S)NC(=O)c2cccc([N+](=O)[O-])c2)CC1,outcome,[17],inactive
same,outcome,[18],inactive
same,outcome,[19],inactive
same,outcome,[20],inactive
C[C@H](CO)N1C[C@H](C)[C@H](CN(C)Cc2ccccc2)Oc2cc(C#Cc3ccccn3)ccc2S1(=O)=O,outcome,[17],inactive
same,outcome,[18],inactive
same,outcome,[19],inactive
C[C@H](CO)N1C[C@H](C)[C@H](CN(C)C(=O)Nc2cccc(F)c2)Oc2ncc(C#CCN(C)C)cc2C1=O,outcome,[17],inactive
same,outcome,[18],inactive
same,outcome,[19],inactive
same,outcome,[20],inactive
C[C@H]1CCCCO[C@H](CN(C)C(=O)Nc2ccc(F)cc2)[C@@H](C)CN([C@@H](C)CO)C(=O)c2cc(NS(=O)(=O)c3ccc(Cl)cc3)ccc2O1,outcome,[17],inactive
same,outcome,[18],inactive
same,outcome,[19],inactive
O=C(NCCc1ccccc1)[C@H]1[C@H](CO)[C@H]2Cn3c(cccc3=O)[C@@H]1N2C(=O)C1CCC1,outcome,[17],inactive
same,outcome,[18],inactive
same,outcome,[19],inactive
same,outcome,[20],inactive
CCC(=O)N(C)C[C@H]1Oc2cc(-c3ccccc3)ccc2S(=O)(=O)N([C@H](C)CO)C[C@H]1C,outcome,[17],inactive
same,outcome,[18],inactive
same,outcome,[19],inactive
CCC(C(=O)Nc1c(C)cc(C)cc1C)N1CCCCCC1 (stereo unspecified),outcome,[17],inactive
same,outcome,[18],inactive
same,outcome,[19],inactive
same,outcome,[20],inactive
CNC[C@@H]1OCCCC[C@H](C)Oc2ccc(NC(=O)Nc3ccc(F)cc3)cc2C(=O)N([C@@H](C)CO)C[C@H]1C,outcome,[17],inactive
same,outcome,[18],inactive
same,outcome,[19],inactive
same,outcome,[20],inactive
CC(C)CC#Cc1ccc2c(c1)O[C@@H](CN(C)C(=O)C1CCC1)[C@@H](C)CN([C@H](C)CO)S2(=O)=O,outcome,[17],inactive
same,outcome,[18],inactive
same,outcome,[19],inactive
CCCNC(=O)N1[C@@H](CO)[C@@H](c2ccc(-c3ccccc3)cc2)[C@@H]1CNC(C)=O,outcome,[17],inactive
same,outcome,[18],inactive
same,outcome,[19],inactive
same,outcome,[20],inactive
O=S(=O)(c1ccc(F)cc1)N1C[C@@H]2[C@H](c3ccccc31)[C@@H](CO)N2Cc1ccccc1Cl,outcome,[17],inactive
same,outcome,[18],inactive
same,outcome,[19],inactive
C/C=C/c1ccc([C@@H]2[C@@H](CNC(=O)c3ccccc3)N(C(C)=O)[C@H]2CO)cc1,outcome,[17],inactive
same,outcome,[18],inactive
same,outcome,[19],inactive
same,outcome,[20],inactive
CS(=O)(=O)c1ccc(-c2cnc3c(NC=O)cc(-c4ccsc4)cn23)cc1,outcome,[17],inactive
same,outcome,[18],inactive
same,outcome,[19],inactive
Cc1cccc(C)c1NC(=O)C(CCc1ccccc1)N1CCC(c2ccccc2)CC1 (stereo unspecified),outcome,[17],inactive
same,outcome,[18],inactive
same,outcome,[19],inactive
O=C(Nc1ccc(Cl)c([N+](=O)[O-])c1)c1ccco1,outcome,[17],inactive
same,outcome,[18],inactive
same,outcome,[19],inactive
same,outcome,[20],inactive
CO[C@@H]1CN(C)C(=O)c2cc(NS(=O)(=O)C3CCCCC3)ccc2OC[C@H](C)NC[C@@H]1C,outcome,[17],inactive
same,outcome,[18],inactive
same,outcome,[19],inactive
same,outcome,[20],inactive
CC(C)NC(=O)Nc1ccc2c(c1)CC(=O)N([C@@H](C)CO)C[C@@H](C)[C@@H](CN(C)Cc1ccc(Oc3ccccc3)cc1)O2,outcome,[17],inactive
same,outcome,[18],inactive
same,outcome,[19],inactive
